Most compounds without a hit are left out; they make up all but 3.8% or so of the library.
Yeast superoxide – reduction of superoxide in aged yeast, primary screen, HTS | S. cerevisiae aged cells, superoxide DHE fluorescence; stronger effect = lower value | superoxide response (% of plate mean), % at 10 µM | hit rate 0.18% among 330,000;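 active = superoxide response under a set limit, about three screen SD below normal, cut at about 65% in these data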;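 note: yeast aged for seven days with compound at 30 °C before DHE staining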
Mot1-301 SUMO – yeast Mot1-301 growth rescue at high temperature, primary screen, SUMOylation pathway inhibitor project, S. cerevisiae, ATP luminescence, 38.5C | AID 2716, 2010 | hit rate 1% among 320,000 | S. cerevisiae Mot1-301 growth rescue; percent above DMSO median, 100 means doubled | growth rescue, % at 18.8 µM;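 active = every valid replicate shows activation above 250% relative to neutral control wells; inactive = the rest, any valid replicate at or below 250%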
Cardio protect – cardioprotection against H2O2-induced cell death, primary screen, uHTS, H9c2 cells, ATPLite luminescence. H9c2 cardiomyocytes, H2O2 injury protection, 2 h. hit rate 0.63% among 360,000. protection from H2O2 cell death, % at 20 µM;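 active = compounds giving at least 50% protection of heart cells from peroxide-induced death in the single-dose screen, raw or plate-pattern-corrected value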
aDG glyco up – activators of alpha-DG glycosylation, primary screen, uHTS, Pro5-aDG cells, AlphaScreen; alpha-DG glycosylation AlphaScreen (IIH6); 0% Pro5, 100% B10-LARGE cell signal; activation, % at 10 µM; hit rate 0.22% among 360,000;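 active = activation of at least 8% versus controls, or a plate z-score of at least 8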;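 note: Pro5 are CHO cells carrying HIG-tagged alpha-DG that lacks glycosylation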
FAS-TE inh – FAS thioesterase domain inhibitors, primary screen, biochemical, fluorescence intensity, uHTS | Fatty acid synthase (Homo sapiens), P49327 | recombinant FAS-TE, OMFH fluorogenic substrate, fluorescence endpoint | inhibition, % at 15 µM | hit rate 0.67% among 360,000;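 active = compounds whose normalised, plate-corrected inhibition of enzyme fluorescence in the single-dose primary screen is 50% or more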
Target sequence (P49327 whole entry, looked up, the tested form may be a part): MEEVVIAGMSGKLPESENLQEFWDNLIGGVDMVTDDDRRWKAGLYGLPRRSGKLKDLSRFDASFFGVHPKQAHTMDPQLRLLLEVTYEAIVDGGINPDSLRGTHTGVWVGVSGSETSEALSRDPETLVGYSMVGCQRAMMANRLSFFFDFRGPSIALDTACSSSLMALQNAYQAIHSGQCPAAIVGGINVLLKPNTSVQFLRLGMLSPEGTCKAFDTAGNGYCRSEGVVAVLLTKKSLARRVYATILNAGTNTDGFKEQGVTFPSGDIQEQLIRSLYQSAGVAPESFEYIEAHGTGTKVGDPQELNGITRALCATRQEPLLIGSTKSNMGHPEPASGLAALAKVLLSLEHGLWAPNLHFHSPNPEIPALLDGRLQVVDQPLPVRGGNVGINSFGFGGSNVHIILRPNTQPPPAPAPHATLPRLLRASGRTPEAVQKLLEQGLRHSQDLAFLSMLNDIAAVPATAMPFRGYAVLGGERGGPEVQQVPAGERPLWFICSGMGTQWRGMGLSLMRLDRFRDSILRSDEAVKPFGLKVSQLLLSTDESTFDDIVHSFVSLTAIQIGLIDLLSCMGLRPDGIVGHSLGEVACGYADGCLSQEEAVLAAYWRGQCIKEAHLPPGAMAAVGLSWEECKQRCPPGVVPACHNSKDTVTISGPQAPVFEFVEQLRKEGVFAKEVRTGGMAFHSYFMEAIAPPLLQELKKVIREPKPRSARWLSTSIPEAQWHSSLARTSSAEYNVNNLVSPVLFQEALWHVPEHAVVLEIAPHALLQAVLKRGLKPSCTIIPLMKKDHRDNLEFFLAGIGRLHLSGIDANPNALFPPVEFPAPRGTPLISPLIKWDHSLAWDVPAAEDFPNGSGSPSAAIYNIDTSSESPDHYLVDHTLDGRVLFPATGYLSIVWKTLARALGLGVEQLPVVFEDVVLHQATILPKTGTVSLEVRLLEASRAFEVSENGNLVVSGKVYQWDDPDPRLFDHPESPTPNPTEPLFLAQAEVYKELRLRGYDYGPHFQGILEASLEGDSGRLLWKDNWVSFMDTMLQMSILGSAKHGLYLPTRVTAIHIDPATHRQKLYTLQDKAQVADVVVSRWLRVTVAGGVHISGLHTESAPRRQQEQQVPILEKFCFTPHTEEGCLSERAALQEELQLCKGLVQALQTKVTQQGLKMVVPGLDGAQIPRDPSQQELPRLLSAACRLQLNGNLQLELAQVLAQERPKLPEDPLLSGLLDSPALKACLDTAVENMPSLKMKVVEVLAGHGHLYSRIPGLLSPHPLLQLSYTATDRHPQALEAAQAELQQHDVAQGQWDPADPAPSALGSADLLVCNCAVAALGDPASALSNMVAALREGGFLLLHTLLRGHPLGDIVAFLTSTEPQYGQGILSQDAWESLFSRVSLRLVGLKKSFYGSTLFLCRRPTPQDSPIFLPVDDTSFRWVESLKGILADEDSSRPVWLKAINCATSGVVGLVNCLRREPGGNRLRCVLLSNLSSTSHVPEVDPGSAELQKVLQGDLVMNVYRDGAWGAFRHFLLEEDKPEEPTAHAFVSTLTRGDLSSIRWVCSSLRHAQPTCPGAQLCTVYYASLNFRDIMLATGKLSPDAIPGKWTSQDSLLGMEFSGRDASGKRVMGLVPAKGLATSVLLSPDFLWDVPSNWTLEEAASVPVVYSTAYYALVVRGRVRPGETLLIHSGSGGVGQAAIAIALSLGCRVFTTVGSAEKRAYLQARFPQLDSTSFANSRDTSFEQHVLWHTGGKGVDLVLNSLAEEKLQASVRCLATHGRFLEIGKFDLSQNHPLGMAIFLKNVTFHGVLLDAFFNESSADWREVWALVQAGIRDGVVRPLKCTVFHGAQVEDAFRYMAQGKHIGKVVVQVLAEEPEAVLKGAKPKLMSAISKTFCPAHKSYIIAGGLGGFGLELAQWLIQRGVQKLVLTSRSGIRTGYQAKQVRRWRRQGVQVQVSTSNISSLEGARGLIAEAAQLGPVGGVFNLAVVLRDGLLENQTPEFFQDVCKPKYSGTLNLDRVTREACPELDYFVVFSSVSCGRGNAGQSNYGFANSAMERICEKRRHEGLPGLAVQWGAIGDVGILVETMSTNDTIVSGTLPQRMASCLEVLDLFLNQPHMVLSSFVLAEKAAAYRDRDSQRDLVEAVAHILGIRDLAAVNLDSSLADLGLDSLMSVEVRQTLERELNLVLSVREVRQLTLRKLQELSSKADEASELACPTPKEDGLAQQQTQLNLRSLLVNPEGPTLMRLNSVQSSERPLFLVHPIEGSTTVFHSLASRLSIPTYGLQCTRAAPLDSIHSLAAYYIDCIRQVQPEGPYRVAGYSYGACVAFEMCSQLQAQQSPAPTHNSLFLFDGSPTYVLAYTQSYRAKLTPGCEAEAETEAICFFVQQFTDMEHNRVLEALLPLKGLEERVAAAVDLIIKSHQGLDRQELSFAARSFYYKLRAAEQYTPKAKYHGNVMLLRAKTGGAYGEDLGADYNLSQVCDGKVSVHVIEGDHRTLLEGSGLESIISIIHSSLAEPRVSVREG
MPTP inh – mitochondrial permeability transition pore inhibitors, primary screen, biochemical, isolated mouse mitochondria, absorbance; inhibition, % at 10 µM; Ca2+ swelling absorbance, 30 min; hit rate 1.4% among 360,000;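 active = inhibition of 50% or more, scaled per plate between neutral and stimulator controls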
Yeast Mot1 SUMO – growth restoration of Mot1-301 yeast on galactose, dose response, SUMO pathway inhibitor project, whole organism, S. cerevisiae, ATP luminescence, cherry-picked samples; shares compounds with Mot1-301 SUMO; S. cerevisiae Mot1-301 galactose growth, 24 h; -100 = growth of slx-deleted rescue strain; growth activity, percent, % at 42 µM; AID 493004, 2010; 2,300 tested, under 10 active;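 active = Signal drops as the depositor expects, and the fitted half-maximal dose is no more than ten times the top valid tested dose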;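 note: more negative values mean stronger growth rescue toward the control strain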
A number is an active result; - = inactive; . = not tested or not shown; + = active, no number.

SMILES | Yeast superoxide | Mot1-301 SUMO | Cardio protect | aDG glyco up | FAS-TE inh | MPTP inh | Yeast Mot1 SUMO
COc1cccc(C(=O)OCC(=O)NCCC2=CCCCC2)c1 | - | - | - | - | - | - | .
COc1ccc(-c2noc(CSc3nc(-c4ccccc4)cc(=O)[nH]3)n2)cc1OC | - | 493.0 | - | - | - | - | -
O=c1[nH]cnc2ccc([N+](=O)[O-])cc12 | - | 397.1 | - | - | - | - | -
COc1ccc(Br)cc1C(=O)NCc1cccnc1 | - | - | - | - | - | - | .
O=S(=O)(NCC1CCCN(Cc2ccccc2O)C1)c1cccc2cccnc12 (stereo not given) | - | 384 | - | - | - | - | -
Cn1nc(C(C)(C)C)c([N+](=O)[O-])c1C(=O)Nc1ccccc1 | - | 586 | - | - | - | - | -
Cc1ccc(C(=O)NC(NC(=O)c2ccc(C)cc2)C(Cl)Cl)cc1 | - | 378 | - | - | - | - | -
CC(C)[C@H](NC(=O)C1(c2ccccc2)CCN(C(=O)OC(C)(C)C)CC1)C(=O)O | - | 606.9 | - | - | - | - | -
CC(CNc1nc2ccccc2n2cnnc12)c1ccccc1 (stereo not given) | - | - | - | - | - | - | .
Cc1ccsc1C(=O)NCCc1ccc(S(N)(=O)=O)cc1 | - | 765 | - | - | - | - | -
COCCn1c(SCc2cccc(F)c2)nc2cc(C(=O)OC)ccc2c1=O | - | - | - | - | - | - | .
CC(C1CC2CCC1C2)n1c(-c2ccco2)n[nH]c1=S (stereo not given) | - | - | - | - | - | - | .
O=C(O)c1ccccc1NC(=O)c1ccccc1Nc1ccccc1 | - | - | - | - | - | - | .
NC(=O)C[C@H](NC(=O)c1ccc(Cl)cc1)C(=O)OCc1ccccc1 | - | - | - | - | - | - | .
COCC(=O)NNC(=O)c1ccccc1OC | - | 438 | - | - | - | - | -
CCC(C)(C)n1nnnc1C(C(C)C)N(CCN1CCOCC1)Cc1cc2cccc(C)c2[nH]c1=O (stereo not given) | - | - | - | - | - | - | .
O=C(O)CC(NC(=O)c1ccc2c(c1)OCO2)c1cccc([N+](=O)[O-])c1 (stereo not given) | - | + | - | - | - | - | -
NC(=O)NC(=O)COC(=O)/C=C/c1cccs1 | - | 405 | - | - | - | - | -
Cc1cccc(CS(=O)(=O)Cc2ccc(C(=O)NCC3CCCO3)o2)c1 (stereo not given) | - | 667 | - | - | - | - | -
COc1ccccc1CNC(=O)[C@H](C)NC(=O)C1CCN(C(=O)[C@@H](N)CC(C)C)CC1 | - | 617.8 | - | - | - | - | -
CCc1noc(C)c1C(=O)Nc1nc(-c2ccc(F)cc2)c(C)s1 | - | 634 | - | - | - | - | -
O=C(NCc1ccncc1)[C@@H]1CCCN1C(=O)[C@@H]1CCCN1C(=O)c1cccs1 | . | . | . | - | - | - | .
Cn1ncc2c(N3CCN(c4ccccc4F)CC3)ncnc21 | - | - | - | - | - | - | .
O=C(O)/C=C/C(O)c1ccc(Cl)cc1 (stereo not given) | - | - | - | - | - | - | .
N#C/C(=C\c1ccc(O)c(O)c1)C(=O)Nc1ccccc1 | - | 369 | 55 | - | - | - | -
SMILES | Yeast superoxide | Mot1-301 SUMO | Cardio protect | aDG glyco up | FAS-TE inh | MPTP inh | Yeast Mot1 SUMO
Nc1nnc(COc2ccc(Br)cc2Br)s1 | - | + | - | - | - | - | -
CSc1nsc(SCC(=O)Nc2cccc(C(=O)O)c2)n1 | - | 782.0 | - | - | - | - | -
Cc1ccccc1CS(=O)(=O)Cc1ccc(C(=O)NCC2CCCO2)o1 (stereo not given) | - | - | - | - | - | - | .
N#CC(CC(=O)c1ccc(F)cc1)c1ccc2c(c1)OCO2 (stereo not given) | - | 420.4 | - | - | - | - | -
O=C1N=C(N2CCCCC2)S/C1=C\c1ccncc1 | - | - | - | - | - | - | .
O=C(CSc1nccc(=O)[nH]1)c1cc2ccccc2o1 | - | 586 | - | - | - | - | -
CC(C)(C)c1nnc(NS(=O)(=O)c2ccc(F)cc2)s1 | . | . | - | - | - | - | .
COc1ccc(OC)c(-c2cc(C(=O)Nc3c(C)nn(Cc4ccccc4Cl)c3C)no2)c1 | - | 570.9 | - | - | - | - | -
COc1ccc([N+](=O)[O-])c2c(=O)ccoc12 | - | 585 | - | - | - | - | -
CC(=O)N(C)c1ccc(N2CCOCC2)c2c1C(=O)c1ccccc1C2=O | - | 455.9 | - | - | - | - | -
O=C(c1cnn2c(C(F)(F)F)cc(-c3ccco3)nc12)N1CCCc2ccccc21 | - | 908 | - | - | - | - | -
Cc1ccc(S(=O)(=O)N2C3CC(c4ccccc4)N(S(=O)(=O)c4cccc(Cl)c4)CC3C(=O)C[C@H]2c2ccccc2)cc1 (stereo not given in full) | . | . | . | - | . | - | .
CSC[C@H]1CN(c2ccccc2)C(=O)[C@@H]1CC(=O)Nc1ccccc1 | . | . | - | - | - | - | .
CCN(C(=O)CCCCC(=O)N(CC)c1ccccc1)c1ccccc1 | - | - | - | - | - | - | .
CC(=O)c1ccc2noc(-c3ccc(Cl)cc3)c2c1 | - | - | - | - | - | - | .
O=C(c1ccc(-c2ccccc2)cc1)C1CCCN(Cc2ccncc2)C1 (stereo not given) | - | 365 | - | - | - | - | -
CCCn1nnnc1NCc1ccc(C(C)C)cc1 | - | - | - | - | - | - | .
Cc1cc(C)n(-c2ccc(F)cc2)c(=O)c1C#N | - | - | - | - | - | - | .
COCCn1c(Cc2ccccc2)nnc1SCC(=O)N1CCCC1=O | - | - | - | - | - | - | .
CCOC(=O)C1C(c2ccc(C)o2)NC(=O)NC1(O)C(F)(F)F (stereo not given) | - | 459 | - | - | - | - | -
O=C(CSc1nc(-c2ccccc2)nc2ccc(F)cc12)Nc1cccc(C(=O)O)c1 | - | 534.6 | - | - | - | - | -
CCN(CC)CCC12CC(C)OC1=Nc1ccccc1NC2=O (stereo not given) | . | . | - | - | - | - | .
COc1cc(/C=N/NC(=S)NCc2ccco2)cc(OC)c1OC | - | 498.2 | - | - | - | - | -
CC(C)c1cc(-c2cc(-c3ccccc3)on2)nc(NC2CCCC2)n1 | - | - | - | - | - | - | .
CNS(=O)(=O)c1cc(-c2nnc(N3CCOCC3)c3ccccc23)ccc1C | - | - | - | - | - | - | .
CCOc1ncccc1C(=O)OCC(=O)N(CC)c1ccccc1 | - | 439 | - | - | - | - | -

Screening data as filed in PubChem.
